Reference: PubChem BioAssay (NCI)
About 79,000 compounds went through this panel and 15% of them were active in at least one assay; those are over-represented in the sample as a whole. Unmarked numbers belong to inactive results. Active and inactive are the calls of the source. Rule as the data show it: active = growth inhibition above about 70%; inactive = the rest.

Assays:
[1] = NCI Yeast Anticancer Drug Screen. Data for the mlh1 strain (AID 171);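 also: 0% = growth of vehicle-treated control cultures of the same strain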; conditions: S. cerevisiae mlh1 strain growth inhibition, hits give high values
Summary of the method: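 Growth of the mutant yeast strain after compound exposure, expressed as inhibition relative to vehicle-only controls.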

[2] = NCI Yeast Anticancer Drug Screen. Data for the sgs1 strain (AID 173);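 also: 0% = growth of vehicle-only control cultures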; conditions: S. cerevisiae sgs1 mutant, hits give high values
Summary of the method: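 Growth of a yeast strain bearing a defined genetic alteration is measured after compound treatment. Inhibition is expressed relative to vehicle-only controls.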

[3] = NCI Yeast Anticancer Drug Screen. Data for the mlh1 rad18 strain (AID 175); conditions: S. cerevisiae mlh1 rad18 strain growth inhibition, hits give high values
Summary of the method: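 Read-out is yeast growth inhibition, calculated against vehicle-only controls. The compound was applied to a strain engineered with DNA damage repair alterations.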

[4] = NCI Yeast Anticancer Drug Screen. Data for the rad18 strain (AID 177); conditions: S. cerevisiae rad18 mutant growth inhibition, hits give high values
Summary of the method: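 Growth of the mutant yeast strain after compound exposure, normalised to vehicle-only cultures.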

[5] = NCI Yeast Anticancer Drug Screen. Data for the rad52 strain (AID 147);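 also: 0% = growth of vehicle-treated control cultures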; conditions: S. cerevisiae rad52 mutant growth inhibition, hits give high values
Summary of the method: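 Compounds are applied to a genetically defined yeast strain lacking normal DNA damage repair, and inhibition of growth is expressed relative to cultures given vehicle only.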

[6] = NCI Yeast Anticancer Drug Screen. Data for the wt1 strain (AID 149);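 also: 0% = growth of vehicle-treated wt1 cultures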; conditions: S. cerevisiae wt1 strain (SPY 50644) growth inhibition, hits give high values
Summary of the method: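 Readout: yeast growth inhibition, normalised to vehicle controls, in the wt1 strain exposed to test compounds.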

[7] = NCI Yeast Anticancer Drug Screen. Data for the rad50EPP+ strain (AID 151);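 also: 0% = growth of vehicle-treated control cultures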; conditions: S. cerevisiae rad50 mutant strain, hits give high values
Summary of the method: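 Compounds were applied to the rad50EPP+ yeast strain, which bears a defined DNA repair alteration, and growth inhibition was determined relative to vehicle-treated cultures.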

[8] = NCI Yeast Anticancer Drug Screen. Data for the mgt1 strain (AID 153); conditions: S. cerevisiae mgt1 mutant growth inhibition, hits give high values
Summary of the method: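 Strain: mgt1 yeast, one of a set carrying defined DNA damage repair or cell cycle control alterations. Compound-treated growth compared with vehicle.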

[9] = NCI Yeast Anticancer Drug Screen. Data for the rad50 strain (AID 155);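 also: 0% = growth of vehicle-only cultures of the same strain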; conditions: S. cerevisiae rad50 strain growth inhibition, hits give high values
Summary of the method: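 Compounds were tested on a yeast strain with an engineered DNA damage repair alteration; the reported value is growth inhibition normalised to vehicle treatment.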

[10] = NCI Yeast Anticancer Drug Screen. Data for the mec2-1 strain (AID 157); conditions: S. cerevisiae mec2-1 strain, hits give high values
Summary of the method: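 Strain: mec2-1 (DNA repair/cell cycle alteration). Compound exposure, then growth measured; inhibition expressed relative to vehicle.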

[11] = NCI Yeast Anticancer Drug Screen. Data for the sgs1 mgt1 strain (AID 161);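 also: 0% = growth of cultures given vehicle only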; conditions: S. cerevisiae sgs1 mgt1 strain, hits give high values
Summary of the method: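 Read-out: growth inhibition vs vehicle controls. Cells: mutant yeast strain deficient in DNA damage repair.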

[12] = NCI Yeast Anticancer Drug Screen. Data for the CLN2oe strain (AID 163);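 also: 0% = growth of vehicle-only control cultures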; conditions: S. cerevisiae CLN2oe strain, hits give high values
Summary of the method: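 Growth of a genetically modified yeast strain is measured after compound exposure and compared with cultures given vehicle alone.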

[13] = NCI Yeast Anticancer Drug Screen. Data for the cln2 rad14 strain (AID 165);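 also: 0% = growth equal to vehicle treated cultures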; conditions: S. cerevisiae cln2 rad14 strain, hits give high values
Summary of the method: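 Compounds are applied to the cln2 rad14 yeast strain, and growth is then compared with that of vehicle-treated cultures to give inhibition.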

[14] = NCI Yeast Anticancer Drug Screen. Data for the bub3 strain (AID 167); conditions: S. cerevisiae bub3 mutant strain, hits give high values
Summary of the method: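 Growth of a checkpoint-deficient yeast mutant is measured after compound exposure. Values represent inhibition relative to vehicle.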

[15] = NCI Yeast Anticancer Drug Screen. Data for the wt2 strain (AID 169);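 also: 0% = growth of vehicle-treated yeast cultures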; conditions: S. cerevisiae wt2 strain growth inhibition, hits give high values
Summary of the method: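 This strain belongs to a panel of yeast strains with defined genetic alterations in DNA damage repair or cell cycle control. Compounds are applied, and growth inhibition is measured against vehicle-treated cultures.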

[16] = at 5.0 µM (retest, dose inferred, filed as 0.5)
[17] = at 50.0 µM (retest, dose inferred, filed as 5.0)

Compound `CCc1ccc(NS(=O)(=O)c2ccccc2)c([N+](=O)[O-])c1` has a growth inhibition ([1]; at 1.2 µM) of 0%, a growth inhibition ([1]; at 3.7 µM) of 3% and a growth inhibition ([1]; at 11.0 µM) of 7%. For the same compound, the growth inhibition ([1]; at 33.0 µM) was 31%, the growth inhibition ([1]; at 100.0 µM) was 71% (active) and the growth inhibition ([2]; at 1.2 µM) was 2%. The growth inhibition ([2]; at 3.7 µM) was 5%, the growth inhibition ([2]; at 11.0 µM) was 15% and the growth inhibition ([2]; at 33.0 µM) was 44%. For the same compound, the growth inhibition ([2]; at 100.0 µM) was 90% (active), the growth inhibition [3, 16] was 1% and the growth inhibition [3, 17] was 61%. For the same compound, the growth inhibition ([3]; at 50.0 µM) was 78% (active), the growth inhibition ([4]; at 1.2 µM) was 2% and the growth inhibition ([4]; at 3.7 µM) was 6%. For the same compound, the growth inhibition ([4]; at 11.0 µM) was 15%, the growth inhibition ([4]; at 33.0 µM) was 43% and the growth inhibition ([4]; at 100.0 µM) was 87% (active).

`O=C1c2ccccc2-c2n[nH]c3cccc1c23` gave a growth inhibition ([5]; at 1.2 µM) of -28%, a growth inhibition ([5]; at 3.7 µM) of 10% and a growth inhibition ([5]; at 11.0 µM) of 69%. The growth inhibition ([5]; at 33.0 µM) was 84% (active), the growth inhibition ([5]; at 100.0 µM) was 78% (active) and the growth inhibition ([6]; at 1.2 µM) was -21%. It also gave a growth inhibition ([6]; at 3.7 µM) of -28%, a growth inhibition ([6]; at 11.0 µM) of -12% and a growth inhibition ([6]; at 33.0 µM) of 10%. It also gave a growth inhibition ([6]; at 100.0 µM) of 11%, a growth inhibition ([7]; at 1.2 µM) of 7% and a growth inhibition ([7]; at 3.7 µM) of 69%. For the same compound, the growth inhibition ([7]; at 11.0 µM) was 86% (active), the growth inhibition ([7]; at 33.0 µM) was 88% (active) and the growth inhibition ([7]; at 100.0 µM) was 73% (active). The growth inhibition ([8]; at 1.2 µM) was -40%, the growth inhibition ([8]; at 3.7 µM) was -32% and the growth inhibition ([8]; at 11.0 µM) was -10%. For the same compound, the growth inhibition ([8]; at 33.0 µM) was 27%, the growth inhibition ([8]; at 100.0 µM) was 32% and the growth inhibition ([9]; at 1.2 µM) was -21%. The growth inhibition ([9]; at 3.7 µM) was 29%, the growth inhibition [9, 16] was 100% (active) and the growth inhibition ([9]; at 11.0 µM) was 67%. The growth inhibition ([9]; at 33.0 µM) was 79% (active), the growth inhibition [9, 17] was 99% (active) and the growth inhibition ([9]; at 50.0 µM) was 69.2%. For the same compound, the growth inhibition ([9]; at 100.0 µM) was 74% (active), the growth inhibition ([10]; at 1.2 µM) was -67% and the growth inhibition ([10]; at 3.7 µM) was -38%. For the same compound, the growth inhibition [10, 16] was 100% (active), the growth inhibition ([10]; at 11.0 µM) was -5% and the growth inhibition ([10]; at 33.0 µM) was 26%. The growth inhibition [10, 17] was 100% (active), the growth inhibition ([10]; at 50.0 µM) was 54.3% and the growth inhibition ([10]; at 100.0 µM) was 46%. The growth inhibition [11, 16] was -5%, the growth inhibition [11, 17] was 86% (active) and the growth inhibition ([11]; at 50.0 µM) was 78.1% (active). It also gave a growth inhibition ([12]; at 1.2 µM) of -52%, a growth inhibition ([12]; at 3.7 µM) of -21% and a growth inhibition ([12]; at 11.0 µM) of -26%. The growth inhibition ([12]; at 33.0 µM) was -6%, the growth inhibition ([12]; at 100.0 µM) was 1% and the growth inhibition [13, 16] was 44%. For the same compound, the growth inhibition [13, 17] was 87% (active), the growth inhibition ([13]; at 50.0 µM) was 38.9% and the growth inhibition ([14]; at 1.2 µM) was -1%. It also gave a growth inhibition ([14]; at 3.7 µM) of -15%, a growth inhibition [14, 16] of 0% and a growth inhibition ([14]; at 11.0 µM) of 22%. The growth inhibition ([14]; at 33.0 µM) was 46%, the growth inhibition [14, 17] was 89% (active) and the growth inhibition ([14]; at 50.0 µM) was 65.6%. The growth inhibition ([14]; at 100.0 µM) was 53%, the growth inhibition ([15]; at 1.2 µM) was -20% and the growth inhibition ([15]; at 3.7 µM) was -20%. The growth inhibition ([15]; at 11.0 µM) was 2%, the growth inhibition ([15]; at 33.0 µM) was 41% and the growth inhibition ([15]; at 100.0 µM) was 36%. It also gave a growth inhibition ([1]; at 1.2 µM) of -42%, a growth inhibition ([1]; at 3.7 µM) of -38% and a growth inhibition ([1]; at 11.0 µM) of 9%. It also gave a growth inhibition ([1]; at 33.0 µM) of 39%, a growth inhibition ([1]; at 100.0 µM) of 58% and a growth inhibition ([2]; at 1.2 µM) of -39%. It also gave a growth inhibition ([2]; at 3.7 µM) of -16%, a growth inhibition ([2]; at 11.0 µM) of 3% and a growth inhibition ([2]; at 33.0 µM) of 35%. For the same compound, the growth inhibition ([2]; at 100.0 µM) was 27%, the growth inhibition [3, 16] was 100% (active) and the growth inhibition [3, 17] was 100% (active). For the same compound, the growth inhibition ([3]; at 50.0 µM) was 81.1% (active), the growth inhibition ([4]; at 1.2 µM) was -49% and the growth inhibition ([4]; at 3.7 µM) was -32%. For the same compound, the growth inhibition ([4]; at 11.0 µM) was -1%, the growth inhibition ([4]; at 33.0 µM) was 33% and the growth inhibition ([4]; at 100.0 µM) was 50%.
